# Source: PubChem BioAssay
# Tb PFK inh = T. brucei PFK enzyme inhibition; O15648; T. brucei PFK, ADP-Glo luminescence; Potency, µM (highest dose often 57.5 µM), for inactives: top-dose activity, negative = inhibition, actives largely listed as inhibitors; actives 0.17% (n = 330,000); AID 485367;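 also: potency is read from the fitted curve at half-maximal effect; 0% = uninhibited 1x PFK enzyme wells and -100% = no-enzyme wells; nearly all actives have a fitted effect of over 60% in size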
# Target sequence (O15648 whole entry, looked up): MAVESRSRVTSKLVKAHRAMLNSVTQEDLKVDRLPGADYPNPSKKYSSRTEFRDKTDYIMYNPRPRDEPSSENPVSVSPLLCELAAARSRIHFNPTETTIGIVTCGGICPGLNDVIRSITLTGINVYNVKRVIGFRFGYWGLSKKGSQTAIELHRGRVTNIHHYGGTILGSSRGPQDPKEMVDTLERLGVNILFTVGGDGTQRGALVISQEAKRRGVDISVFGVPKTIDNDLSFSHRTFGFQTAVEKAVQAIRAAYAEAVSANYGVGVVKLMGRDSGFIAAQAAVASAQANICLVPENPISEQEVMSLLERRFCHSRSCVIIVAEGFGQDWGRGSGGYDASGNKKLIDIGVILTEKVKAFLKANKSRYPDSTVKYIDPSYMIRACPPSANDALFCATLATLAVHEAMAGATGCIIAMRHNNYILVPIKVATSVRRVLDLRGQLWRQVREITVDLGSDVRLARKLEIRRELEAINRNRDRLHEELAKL
#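 Activity is normalized to no-enzyme wells (full inhibition) and 1.25 nM enzyme wells (no inhibition). Reaction: 0.5 mM F6P, 0.1 mM ATP, 45 min RT, ADP-Glo luminescence; concentration-response curves fitted and classed by quality.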
# TDP1 inh = inhibitors of human tyrosyl-DNA phosphodiesterase TDP1; Potency, µM (titrated, usually from 130 µM), inactives show at the top dose activity change, negative = inhibition, most hits filed as inhibitors; recombinant TDP1, AlphaScreen DNA substrate cleavage; Q9NUW8; AID 485290; actives 0.28% (n = 350,000); also: potency is read from the fitted curve at half-maximal effect; nearly all actives have a fitted effect of over 40% in size
#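 Recombinant E. coli-expressed Tdp1 (1 nM) preincubated with compound 15 min at RT, then 5'-biotin/3'-phosphotyrosine-FITC DNA substrate (15 nM) added for 5 min. AlphaScreen beads (10 ug/ml) added, 10 min RT; tyrosine-FITC cleavage read as signal loss.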
# FEN1 inhibitor = human FEN1 inhibition. P39748. Recombinant FEN1 flap cleavage, fluorescence, 15 min. Potency, µM (series often up to 114 µM), inactives show top-dose activity change, negative = inhibition, actives largely listed as inhibitors. actives 0.35% (n = 390,000). AID 588795; also: potency is read from the fitted curve at half-maximal effect; nearly all actives have a fitted effect of over 65% in size
#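 FEN1 at 10 nM preincubated with compounds 15 min at room temperature, then flap DNA substrate added at 50 nM final. Signal read at 0 and 15 min; concentration-response fitted with four-parameter Hill equation.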
# APE1 inh-1 = blocks human APE1 abasic DNA cleavage; recombinant APE1, TAMRA/BHQ-2 abasic DNA cleavage fluorescence; Potency, µM (doses to about 65.8 µM), without a hit: at the highest dose activity change, negative = inhibition, most hits filed as inhibitors; actives 0.35% (n = 350,000); AID 2517;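 also: potency is read from the fitted curve at half-maximal effect; plate controls were vehicle for no effect and reference inhibitor for full effect; nearly all actives have a fitted effect of over 55% in size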
#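 Step 1: APE1 (0.75 nM) with compound, 15 min RT. Step 2: add 50 nM fluorophore/quencher THF duplex. Step 3: three fluorescence reads 60 s apart (525/598 nm); read 3 minus read 1 = reaction progress.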
# Tb PGK inh = T. brucei PGK inhibition; P07378; PGK/GAPDH coupled, Kinase-Glo luminescence, 60 min; Potency, µM (doses to about 57.5 µM), for the others: at the top dose activity change, negative = inhibition, usual class: inhibitors; actives 0.043% (n = 380,000); AID 602233; also: potency is read from the fitted curve at half-maximal effect; nearly all actives have a fitted effect of over 60% in size
#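 Recombinant glycosomal PGK reaction used 1,3-bisphosphoglycerate generated in-well by GAPDH (100nM final) in 100mM TEA pH 7.6, 5mM MgCl2, 0.01% Tween-20. After 60 minutes at room temperature, ATP was read by Kinase-Glo Plus luminescence end-point.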
# PI4K2A block = PI4K2A (human) kinase inhibition. Q9BTU6. actives 0.13% (n = 420,000). activity change, negative = inhibition, % at 76.9 µM. AID 1346378. purified PI4K2A, ADP-Glo luminescence, 1 h; hits give low values; in the data active = activity change below about -50%; inconclusive = mostly about -30% to -49%;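 also: -100% = wells without enzyme as full effect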
#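 In this quantitative HTS, ADP production by PI4K2A was quantified luminescently after 1 h at ambient temperature; 100 microM adenosine served as plate-quality control.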
# DNA dye displace = DNA dye displacement counter-screen activity | shares compounds with APE1 inh-1 | DNA fluorescent dye displacement counterscreen, fluorescence | Potency, µM (top dose mostly 28.5 µM), for the others: at the highest dose activity change, negative = inhibition, actives largely listed as inhibitors | actives 7% (n = 480);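 also: loss of thiazole orange fluorescence as the dye is displaced from duplex DNA; potency is read from the fitted curve at half-maximal effect; 0% = ThO with dsDNA and no compound and -100% = ThO without dsDNA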
# Endo IV inh = blocks E. coli endonuclease IV DNA cleavage. Potency, µM (series often up to 27.1 µM), for inactives: at the top dose activity change, negative = inhibition, usual class: inhibitors. E. coli Endo IV, fluorogenic AP-site DNA cleavage. AID 2565. shares compounds with APE1 inh-1. actives 4% (n = 560);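 also: potency is read from the fitted curve at half-maximal effect; plate controls were uninhibited enzyme wells for no effect and no enzyme buffer wells for full effect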
# APE1 inh-2 = confirmation of inhibitors of human APE1 endonuclease. Potency, µM (series often up to 57.1 µM), without a hit: at the top dose activity change, negative = inhibition, most hits filed as inhibitors. purified APE1, fluorogenic abasic-site DNA cleavage. shares compounds with APE1 inh-1. actives 44% (n = 750); also: potency is read from the fitted curve at half-maximal effect; nearly all actives have a fitted effect of over 30% in size
# APE1 FP = compounds that displace a DNA probe from human APE1; shares compounds with APE1 inh-1; APE1 binding to TAMRA-labelled double-stranded DNA, fluorescence polarization displacement; Potency, µM (top dose mostly 28.5 µM), inactives show top-dose activity, negative = inhibition, most hits filed as inhibitors; actives 7% (n = 480); AID 2573; also: potency is read from the fitted curve at half-maximal effect
# * marks the source's active call; other numbers are inactive results; i = inactive; ? = inconclusive; / = no result given; ! = a repeat was not active; [ ] = dose if it differs, or a comment. This is a sample that favours compounds with a hit; in the whole collection about 0.8% have one here. Unless noted, calls follow the shape of the dose curve; as a rule, active = well fitted curve in the direction sought with a large enough effect; inconclusive = small, poorly fitted or top-dose-only effect, or another doubt; inactive = no such curve, though single readings can be large; an effect the other way counts as inactive or inconclusive. Unless noted, % is scaled to controls: 0 for no effect and ±100 for the full control effect.
SMILES,Tb PFK inh,TDP1 inh,FEN1 inhibitor,APE1 inh-1,Tb PGK inh,PI4K2A block,DNA dye displace,Endo IV inh,APE1 inh-2,APE1 FP
Nc1ccc(NC(=O)c2ccc(C(=O)Nc3ccc(N)cc3)cc2)cc1,?,79.4µM*,-5.5%,-0.4%,0.2%,-2.6,/,/,?,/
Cc1nc(N=Nc2cc(S(=O)(=O)O)c3cc([N+](=O)[O-])cc(S(=O)(=O)O)c3c2)c(COP(=O)(O)O)c(C=O)c1O,/,?,7.52µM*,2.51µM*,/,0.9,/,25.1µM*,1.12µM*,/
COc1cccc(C2c3c(ncn(-c4cccc(C)c4)c3=N)Oc3ccc4ccccc4c32)c1 (configuration not stated),/,4.2%,/,/,/,/,/,/,/,/
Cc1ccc(CSc2nnc(SCC(=O)N/N=C/c3c[nH]c4ccccc34)s2)cc1,-0.7%,6.31µM*,?,9.2%,?,-15.6,/,/,-24.4%,/
CCn1cc(C(=O)O)c(=O)c2cc(F)c(N3CCN(C(=S)Nc4ccccc4OC)CC3)cc21,0.0%,/,-28.3%,2.6%,-7.9%,0.6,/,/,/,/
Cc1ccc(NC(=O)CSc2nc(N)cc(=O)[nH]2)cc1Cl,-0.1%,0.0%,2.4%,35.5µM*,4.7%,-0.1,?,0.4%,-5.2%[24.4 µM],-3.5%
CCOC(=O)NC1(NCc2ccccc2)Oc2ccccc2O1,-11.8%,/,-9.1%,2.51µM*,4.7%,7.9,-0.3%,26.1%,?,0.7%
CN1CCN(c2ncnc3ccc(-c4ccc5c(c4)OCO5)cc23)CC1,/,/,/,-0.4%,/,/,/,/,/,/
O=C(O)Cn1cnnn1,/,/,/,/,/,1.0,/,/,/,/
COc1cc(CC2COC(c3ccc(O)c(OC)c3)C2COC(C)=O)ccc1O (configuration not stated),-19.9%,/,56.2µM*,3.98µM*,?,-11.9,0.5%,3.3%,10µM*,-8.8%
Cc1nc2ccc3nc(NC(=O)c4ccc5c(c4)OCCO5)sc3c2s1,4.8%,89.1µM*,-20.8%,-2.7%,-1.2%,12.0,/,/,?,/
CN1/C(=C/c2cccc[n+]2CCO)Sc2ccccc21,-4.5%,/,-1.4%,5.5%,-1.1%,-8.7,/,/,/,/
COc1ccc(Cn2ncc3c4sc(C)cc4n(C)c3c2=O)cc1,/,-3.3%,/,/,/,/,/,/,/,/
CCOC(=O)NC1(NC(C)C)Oc2ccccc2O1,-14.8%,-6.6%,-1.6%,22.4µM*,-6.5%,2.4,-5.2%,3.7%,?,-0.2%
Cc1cc(O)c(C=O)c2c1C(=O)Oc1c(COC(=O)/C=C/C(=O)O)c(O)c(C(=O)O)c(C)c1O2,/,39.8µM*,/,1.26µM*,/,/,/,-21.1%[57.1 µM],11.2µM*,/
CCCCCN(CCCOC)C(=O)C(CCC(=O)O)NC(=O)c1ccc(Cl)c(Cl)c1 (configuration not stated),/,/,/,/,/,-1.0,/,/,/,/
O=C(Cc1csc(N2CCOCC2)n1)N/N=C/c1ccc(O)c(O)c1O,-17.4%,?,?,2.24µM*,-7.2%,-9.3,?,91.7%,?,4.4%
Cc1cc(C(=O)NCc2ccco2)c2ccccc2n1,-3.6%,6.9%,-1.4%,-5.4%,-3.7%,-4.3,/,/,/,/
COc1ccc(C2Nc3ccccc3C(=O)N2Cc2ccccc2)cc1COc1ccc(C#N)cc1 (configuration not stated),/,-0.1%,/,/,/,/,/,/,/,/
CS(=O)(=O)c1ccc(-c2cn3ccccc3n2)cc1,/,/,/,/,/,-6.5,/,/,/,/
Cc1ccccc1NC(=O)CN1C(=O)CCSc2ccccc21,/,/,/,/,/,0.3,/,/,/,/
CCC1(CC)NC(=O)N(CC(=O)Nc2sc3c(c2C(N)=O)CCC3)C1=O,-11.4%,/,-28.1%,17.8µM*,-10.2%,?,-12.0%,?,?,?
O=c1cc(-c2ccc(O)cc2)oc2c(O)c(O)c(O)c(O)c12,-19.7%,/,20µM*,4.47µM*,4.47µM*,-21.5,-14.4%,5.8%,0.501µM*,12.0%
N#Cc1c2c(c(=S)n(-c3ccccc3)c1N)CCCC2,3.0%,-1.0%,5.1%,-4.1%,-2.5%,-4.2,/,/,/,/
